About 21,000 targets were measured; listed, in parts, are those with the largest changes and a random draw of the rest.
Compound: CC1Cc2ccccc2N1C(=O)C1CCCN(C1)C(=O)CCl (mixture of isomers) [TRIM25 ligand 11 (diastereomer mixture)]
Experiment: probe-labelled cysteine peptide fold change vs DMSO (competition) (log2 fold change); higher = less target engagement (more negative = stronger competition)
Details: THP-1, incubation time: 4 h
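Further: competitive chemoproteomic profiling in live THP-1 cells with an iodoacetamide desthiobiotin (IA-DTB) probe, comparing probe-labelled peptide intensities in compound-treated cells against DMSO-treated controls.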

UniProt Q9Y2H2, sequence (Q9Y2H2 whole entry, looked up): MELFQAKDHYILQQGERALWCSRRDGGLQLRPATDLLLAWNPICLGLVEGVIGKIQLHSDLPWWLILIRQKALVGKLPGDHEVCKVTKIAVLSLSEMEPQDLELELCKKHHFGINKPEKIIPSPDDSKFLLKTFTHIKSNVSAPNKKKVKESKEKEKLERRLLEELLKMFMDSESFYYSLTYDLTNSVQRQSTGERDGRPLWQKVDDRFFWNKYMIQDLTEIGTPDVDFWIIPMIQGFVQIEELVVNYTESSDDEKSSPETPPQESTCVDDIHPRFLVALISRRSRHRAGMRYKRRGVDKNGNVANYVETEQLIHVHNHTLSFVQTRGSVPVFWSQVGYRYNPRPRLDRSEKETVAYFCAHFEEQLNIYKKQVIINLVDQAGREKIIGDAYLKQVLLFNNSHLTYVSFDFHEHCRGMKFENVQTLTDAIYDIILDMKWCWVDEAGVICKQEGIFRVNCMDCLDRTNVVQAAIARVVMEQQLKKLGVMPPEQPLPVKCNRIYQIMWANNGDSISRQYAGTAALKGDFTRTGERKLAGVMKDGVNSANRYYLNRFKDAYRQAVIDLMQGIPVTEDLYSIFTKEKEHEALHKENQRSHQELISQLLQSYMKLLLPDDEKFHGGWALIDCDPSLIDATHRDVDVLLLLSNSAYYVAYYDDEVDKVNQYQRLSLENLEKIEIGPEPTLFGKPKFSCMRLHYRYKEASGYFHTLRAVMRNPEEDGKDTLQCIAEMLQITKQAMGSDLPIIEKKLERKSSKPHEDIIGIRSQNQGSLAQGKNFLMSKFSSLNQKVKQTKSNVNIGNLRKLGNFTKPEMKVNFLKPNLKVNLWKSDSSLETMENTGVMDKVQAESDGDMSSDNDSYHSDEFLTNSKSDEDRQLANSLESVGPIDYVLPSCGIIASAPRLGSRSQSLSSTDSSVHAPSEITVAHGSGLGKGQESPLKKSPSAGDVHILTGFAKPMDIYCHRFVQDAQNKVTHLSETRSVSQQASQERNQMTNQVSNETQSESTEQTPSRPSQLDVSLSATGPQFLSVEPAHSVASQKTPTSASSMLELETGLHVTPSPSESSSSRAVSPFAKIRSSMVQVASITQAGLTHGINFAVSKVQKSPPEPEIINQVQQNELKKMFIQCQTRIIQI
UniProt Q9NSE4, sequence (Q9NSE4 whole entry, looked up): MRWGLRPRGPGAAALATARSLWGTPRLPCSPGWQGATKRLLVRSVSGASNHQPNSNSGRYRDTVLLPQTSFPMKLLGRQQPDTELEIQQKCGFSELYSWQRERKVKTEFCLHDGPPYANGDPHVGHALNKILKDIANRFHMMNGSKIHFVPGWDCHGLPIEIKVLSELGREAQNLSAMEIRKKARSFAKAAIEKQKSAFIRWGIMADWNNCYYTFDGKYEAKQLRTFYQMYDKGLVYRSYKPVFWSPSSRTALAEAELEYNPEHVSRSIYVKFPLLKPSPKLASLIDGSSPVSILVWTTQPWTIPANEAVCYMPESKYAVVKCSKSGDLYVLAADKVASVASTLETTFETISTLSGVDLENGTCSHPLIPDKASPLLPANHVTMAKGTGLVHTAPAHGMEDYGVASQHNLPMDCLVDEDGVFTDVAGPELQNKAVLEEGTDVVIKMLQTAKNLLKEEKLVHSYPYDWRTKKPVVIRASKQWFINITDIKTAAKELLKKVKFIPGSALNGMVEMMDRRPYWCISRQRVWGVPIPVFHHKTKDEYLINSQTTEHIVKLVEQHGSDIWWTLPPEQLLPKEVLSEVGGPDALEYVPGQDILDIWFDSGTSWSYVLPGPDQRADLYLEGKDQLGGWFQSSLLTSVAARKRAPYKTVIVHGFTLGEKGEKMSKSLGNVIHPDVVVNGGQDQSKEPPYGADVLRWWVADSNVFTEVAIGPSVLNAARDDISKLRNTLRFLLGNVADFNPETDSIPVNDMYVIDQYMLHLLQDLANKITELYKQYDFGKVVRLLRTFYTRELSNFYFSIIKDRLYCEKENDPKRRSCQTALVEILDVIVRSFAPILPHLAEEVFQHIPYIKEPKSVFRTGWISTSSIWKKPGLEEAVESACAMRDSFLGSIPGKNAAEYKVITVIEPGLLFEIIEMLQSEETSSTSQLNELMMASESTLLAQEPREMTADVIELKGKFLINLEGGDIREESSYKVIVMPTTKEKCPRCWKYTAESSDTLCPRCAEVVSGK
UniProt P52294, sequence (P52294 whole entry, looked up): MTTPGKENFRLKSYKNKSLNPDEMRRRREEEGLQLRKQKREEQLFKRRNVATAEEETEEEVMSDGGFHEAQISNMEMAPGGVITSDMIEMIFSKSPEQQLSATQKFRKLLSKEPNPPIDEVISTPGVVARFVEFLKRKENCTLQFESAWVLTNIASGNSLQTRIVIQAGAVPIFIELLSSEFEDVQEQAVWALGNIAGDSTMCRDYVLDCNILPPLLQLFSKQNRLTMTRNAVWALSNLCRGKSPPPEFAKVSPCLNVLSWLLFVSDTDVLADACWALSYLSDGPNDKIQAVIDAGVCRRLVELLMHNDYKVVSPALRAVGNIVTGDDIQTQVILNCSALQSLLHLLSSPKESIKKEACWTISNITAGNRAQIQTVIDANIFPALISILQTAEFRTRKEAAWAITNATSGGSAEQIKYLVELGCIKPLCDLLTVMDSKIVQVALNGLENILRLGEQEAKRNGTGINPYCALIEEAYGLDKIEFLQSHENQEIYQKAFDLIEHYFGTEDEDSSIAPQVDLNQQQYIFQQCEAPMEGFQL
UniProt P49916, sequence (P49916 whole entry, looked up): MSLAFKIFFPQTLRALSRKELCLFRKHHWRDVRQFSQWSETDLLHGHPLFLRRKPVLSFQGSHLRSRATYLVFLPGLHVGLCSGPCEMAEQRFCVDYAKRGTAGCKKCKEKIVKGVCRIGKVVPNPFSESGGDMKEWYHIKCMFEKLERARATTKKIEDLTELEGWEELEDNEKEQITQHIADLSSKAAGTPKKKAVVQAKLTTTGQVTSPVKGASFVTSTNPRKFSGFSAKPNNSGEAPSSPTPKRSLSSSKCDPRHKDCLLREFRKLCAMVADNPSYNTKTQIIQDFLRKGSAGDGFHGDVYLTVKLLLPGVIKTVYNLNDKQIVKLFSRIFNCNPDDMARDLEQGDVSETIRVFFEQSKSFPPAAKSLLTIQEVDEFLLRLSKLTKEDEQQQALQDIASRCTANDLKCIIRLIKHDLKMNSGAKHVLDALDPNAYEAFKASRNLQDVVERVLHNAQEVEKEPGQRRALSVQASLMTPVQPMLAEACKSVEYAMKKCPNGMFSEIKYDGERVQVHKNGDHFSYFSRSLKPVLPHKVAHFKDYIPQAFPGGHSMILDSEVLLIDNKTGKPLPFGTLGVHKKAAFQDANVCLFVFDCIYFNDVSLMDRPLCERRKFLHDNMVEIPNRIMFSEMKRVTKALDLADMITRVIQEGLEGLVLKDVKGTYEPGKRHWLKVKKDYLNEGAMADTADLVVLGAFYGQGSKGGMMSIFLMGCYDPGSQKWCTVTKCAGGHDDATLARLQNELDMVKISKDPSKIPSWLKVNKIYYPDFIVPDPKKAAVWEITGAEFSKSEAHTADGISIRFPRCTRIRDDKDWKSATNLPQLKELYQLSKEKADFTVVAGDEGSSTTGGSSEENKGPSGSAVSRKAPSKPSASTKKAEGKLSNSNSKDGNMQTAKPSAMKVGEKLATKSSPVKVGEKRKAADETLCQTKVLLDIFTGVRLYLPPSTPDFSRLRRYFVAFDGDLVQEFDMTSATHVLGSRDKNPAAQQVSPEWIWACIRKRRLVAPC
UniProt Q14807, sequence (Q14807 whole entry, looked up): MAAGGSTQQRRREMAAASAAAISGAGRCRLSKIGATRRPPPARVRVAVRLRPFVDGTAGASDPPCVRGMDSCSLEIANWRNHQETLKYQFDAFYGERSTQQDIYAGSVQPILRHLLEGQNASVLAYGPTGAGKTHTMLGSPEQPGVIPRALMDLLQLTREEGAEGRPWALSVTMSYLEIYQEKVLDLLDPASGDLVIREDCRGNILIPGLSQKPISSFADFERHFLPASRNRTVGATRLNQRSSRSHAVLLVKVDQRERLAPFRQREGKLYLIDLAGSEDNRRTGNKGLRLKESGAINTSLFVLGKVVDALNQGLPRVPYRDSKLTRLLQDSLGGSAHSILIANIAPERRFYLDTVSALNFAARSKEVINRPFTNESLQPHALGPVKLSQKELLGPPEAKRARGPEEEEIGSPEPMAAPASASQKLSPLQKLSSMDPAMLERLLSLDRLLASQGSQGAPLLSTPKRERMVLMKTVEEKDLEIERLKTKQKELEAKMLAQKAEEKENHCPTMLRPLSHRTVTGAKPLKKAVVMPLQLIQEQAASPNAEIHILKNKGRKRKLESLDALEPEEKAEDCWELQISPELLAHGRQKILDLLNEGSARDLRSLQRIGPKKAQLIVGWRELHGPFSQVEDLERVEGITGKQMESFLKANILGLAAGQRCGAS
UniProt P48059, sequence (P48059 whole entry, looked up): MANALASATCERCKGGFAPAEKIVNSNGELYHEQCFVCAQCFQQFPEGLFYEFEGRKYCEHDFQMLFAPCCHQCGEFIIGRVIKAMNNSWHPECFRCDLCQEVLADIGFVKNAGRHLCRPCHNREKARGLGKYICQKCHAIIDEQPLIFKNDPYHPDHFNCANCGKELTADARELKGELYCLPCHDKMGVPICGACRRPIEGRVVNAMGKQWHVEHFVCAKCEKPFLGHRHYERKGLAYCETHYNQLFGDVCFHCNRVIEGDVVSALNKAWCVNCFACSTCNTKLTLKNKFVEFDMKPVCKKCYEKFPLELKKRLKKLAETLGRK
UniProt O60711, sequence (O60711 whole entry, looked up): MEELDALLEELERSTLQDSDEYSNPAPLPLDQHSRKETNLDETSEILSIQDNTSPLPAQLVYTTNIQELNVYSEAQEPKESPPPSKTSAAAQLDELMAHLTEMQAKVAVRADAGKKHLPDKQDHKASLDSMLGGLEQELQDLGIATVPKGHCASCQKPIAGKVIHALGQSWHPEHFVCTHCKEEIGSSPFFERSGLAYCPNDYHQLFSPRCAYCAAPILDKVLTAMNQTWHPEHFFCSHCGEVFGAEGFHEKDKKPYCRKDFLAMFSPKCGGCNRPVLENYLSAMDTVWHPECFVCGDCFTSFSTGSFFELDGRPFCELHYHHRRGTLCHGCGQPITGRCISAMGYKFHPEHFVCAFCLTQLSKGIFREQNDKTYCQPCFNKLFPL

Target	probe-labelled cysteine peptide fold change (10 µM)	probe-labelled cysteine peptide fold change (50 µM)
LIMS3_P0CW19-2_121+132_KYCEHDFQMLFAPCCHQCGEFIIGR<|>LIMS1_P48059_59+70_KYCEHDFQMLFAPCCHQCGEFIIGR (UniProt P48059+P0CW19)	-0.18	-0.291
IGF2R_P11717_149_TLGTPEFVTATECVHYFEWR (UniProt P11717)	-0.0703	-0.305
KDM3A_Q9Y4C1_814_PACPASTSPLNWLADLTSGNVNK (UniProt Q9Y4C1)	0.0136	-0.377
IRF3_Q14653_267_HVLSCLGGGLALWR (UniProt Q14653)	-0.17	0.346
INTS6L_Q5JSJ4_745_NCSLSVDDQK (UniProt Q5JSJ4)	0.156	-0.0158
INPP5F_Q9Y2H2_725_DTLQCIAEMLQITK (UniProt Q9Y2H2)	0.173	0.242
IKBKB_O14920_524_EMEQAVELCGR (UniProt O14920)	0.182	0.0969
IGF2R_P11717_1783_TSECDFVFEWETPVVCPDEVR (UniProt P11717)	-0.144	-0.672
LPXN_O60711_155_GHCASCQK (UniProt O60711)	0.00581	0.145
ITGB2_P05107_386_VTYDSFCSNGVTHR (UniProt P05107)	0.0533	-0.0395
LANCL2_Q9NS86_367_GYGICHGTAGNGYSFLSLYR (UniProt Q9NS86)	0.0845	-0.0445
LIMS1_P48059_193+196_MGVPICGACR (UniProt P48059)	-0.089	-0.114
KLHL26_Q53HC5_383_SGEGAVDACYR (UniProt Q53HC5)	0.33	0.211
LRRC8C_Q8TDW0_599_MTNLTELELVHCDLER (UniProt Q8TDW0)	0.076	0.0824
KPNA1_P52294_424_YLVELGCIK (UniProt P52294)	0.213	0.184
LIG3_P49916_499_KCPNGMFSEIKYDGER (UniProt P49916)	0.24	0.59
LGALS1_P09382_17_ACGLVASNLNLKPGECLR (UniProt P09382)	-0.0469	-0.0291
KIF22_Q14807_201_VLDLLDPASGDLVIREDCR (UniProt Q14807)	-0.154	-0.158
IARS2_Q9NSE4_819_SCQTALVEILDVIVR (UniProt Q9NSE4)	0.153	-0.107
KIF3A_Q9Y496_230_SHAIFTITIECSEK (UniProt Q9Y496)	0.112	-0.0259
KIAA1958_Q8N8K9_246_PKPQTHAGPSCVGSAK (UniProt Q8N8K9)	-0.0886	-0.293
LGALS1_P09382_3_ACGLVASNLNLKPGECLR (UniProt P09382)	-0.0986	-0.246
ITGB2_P05107_481_NCECQTQGR (UniProt P05107)	-0.17	-0.216
IVD_P26440_136_ASGAVGLSYGAHSNLCINQLVR (UniProt P26440)	0.0597	-0.151
ITSN2_Q9NZM3_1429_ENSDRLEWIQAHVQCEGLAEQLIFNSLTNCLGPR (UniProt Q9NZM3)	-0.507	-0.633
KNTC1_P50748_911_IIDLIDREQGEDCLLLLK (UniProt P50748)	0.282	0.137
